The record followed here is ChEMBL document CHEMBL4513146, “CO-ADD screening of Karazin Kharkiv National University (Ukraine) compounds”.

Each structure is given as a SMILES string. Measured potencies and affinities stand elsewhere.

Assay [1] has as its system Staphylococcus aureus. Conditions: Concentration 32 ug.mL-1;; ASSAY_TEST Inhibition of Bacterial Growth; detection method Absorption (OD600); MEDIA CAMHB; plate type 384well; NBS; CORNING #3640; time 18 hr.
The test system of assay [2] is Escherichia coli. Conditions: Concentration 32 ug.mL-1;; ASSAY_TEST Inhibition of Bacterial Growth; detection method Absorption (OD600); MEDIA CAMHB; plate type 384well; NBS; CORNING #3640; time 18 hr.

What is called Inhibition is the drop in the measured response relative to a control, in per cent. For the compound `CC(C)CCNC(=O)CSc1nnc2c(=O)n(Cc3ccc(F)cc3)ccn12`, the values for the Inhibition in assay [1] and in assay [2] were 8.45% and -0.48%, respectively.

Take `CCOc1ccc(N(Cc2cccc(F)c2)S(=O)(=O)c2ccc3nncn3c2)cc1`: the Inhibition was 8.4% in assay [1] and -7.52% in assay [2].

Regarding `CCc1nnc2c(SCC(=O)Nc3ccc(C(=O)OC)cc3)nc3ccccc3n12`, the Inhibition is listed as 1.34% in assay [1] and -1.9% in assay [2].

With `CCc1nnc2ccc(S(=O)(=O)N(Cc3cccc(OC)c3)c3ccc(F)cc3)cn12`, the Inhibition in assay [1] is -0.44%; in assay [2] it was -12.34%.

`O=C(CSc1nnc2c(=O)n(-c3ccccc3)ccn12)Nc1ccc(F)cc1`: the Inhibition in assay [1] is reported as 5.78%; in assay [2] it was -2.43%.

With `Cc1c(Cl)cccc1-n1ccn2c(=O)n(Cc3ccc(F)cc3)nc2c1=O`, the results for the Inhibition in assay [1] and in assay [2] were 2.79% and -11.88%, respectively.

In the case of `COc1ccc(CN(c2ccc(F)cc2)S(=O)(=O)c2cccn3c(C)nnc23)cc1`, the figures for the Inhibition in assay [1] and in assay [2] were 15.23% and -3.22%, respectively.

`COc1cc(NC(=O)Cn2nc3ccc(SC(C)C)nn3c2=O)cc(OC)c1`: the Inhibition is listed as -7.38% in assay [1] and -2.23% in assay [2].

Turning to `COC(=O)c1ccc(CN(c2ccc(Cl)cc2)S(=O)(=O)c2ccc3nncn3c2)o1`, the results for the Inhibition in assay [1] and in assay [2] were 10.93% and -7.28%, respectively.

As for `CSc1cccc(NC(=O)Cn2nc3c4c5c(sc4ncn3c2=O)CCCC5)c1`, the Inhibition in assay [1] was -8.02%; in assay [2], -9.58%.

Regarding `Cc1nnc2c(S(=O)(=O)N(Cc3cccc(Cl)c3)c3ccc(F)c(F)c3)cccn12`, the Inhibition in assay [1] is 3.24%; in assay [2], -3.66%.

In the case of `Cc1ccc(Sc2ccc3nn(CC(=O)Nc4ccc(F)c(Cl)c4)c(=O)n3n2)cc1`, the Inhibition is 7.06% in assay [1] and 0.26% in assay [2].
